# Bioassay records deposited in PubChem by Sanford-Burnham Center for Chemical Genomics.
# Sampled rows, rich in hits. Any-hit rate of the full collection: about 28%.
# CYP2C9 act – increases human cytochrome P450 2C9 activity | activation factor at 5 µM | AID 1024 | 96,000 compounds, 1.4% hits | recombinant CYP2C9, luciferin-H conversion, luminescence; stronger effect = higher value; factor 1 = untreated enzyme, 0 = blocked;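 active means activation factor of 2 or more for CYP2C9 at a 5 µM dose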;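 further: 0 = sulfaphenazole-blocked wells and 1 = vehicle-only wells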
# CYP2C19 inhib – inhibitors of human CYP2C19 | inhibition, % at 5 µM | 96,000 compounds, 21% hits | AID 778 | CYP2C19 Supersomes, luciferin-H EGE luminescence, 30 min;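 active means CYP2C19 inhibition above a set limit at 5 µM in the primary screen, cut at about 50% in these data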;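 further: plate controls were negative control wells for no effect and 2.5 mM tranylcypromine positive control for full effect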
# Target sequence (P33261 whole entry, looked up): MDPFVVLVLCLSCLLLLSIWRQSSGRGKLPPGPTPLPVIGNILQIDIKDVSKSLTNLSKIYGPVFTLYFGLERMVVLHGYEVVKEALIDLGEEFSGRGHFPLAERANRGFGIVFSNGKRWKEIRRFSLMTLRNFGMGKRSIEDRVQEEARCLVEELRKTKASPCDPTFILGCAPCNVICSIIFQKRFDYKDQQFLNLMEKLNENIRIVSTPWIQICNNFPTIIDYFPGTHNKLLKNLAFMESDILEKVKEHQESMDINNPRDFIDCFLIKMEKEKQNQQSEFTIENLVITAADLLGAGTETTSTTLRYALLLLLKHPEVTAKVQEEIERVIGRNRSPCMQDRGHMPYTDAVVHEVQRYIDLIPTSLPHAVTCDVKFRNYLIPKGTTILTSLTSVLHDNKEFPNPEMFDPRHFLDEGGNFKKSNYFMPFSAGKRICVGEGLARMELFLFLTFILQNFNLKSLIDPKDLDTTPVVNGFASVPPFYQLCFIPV
# CYP2C19 activ – activators of human cytochrome P450 2C19; P33261; recombinant CYP2C19, luciferin-H EGE luminescence; stronger effect = higher value; 0 = fully inhibited enzyme, 1 = untreated enzyme; activation factor at 5 µM; 96,000 tested, under 10 active; AID 1025;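 active means activation factor of at least 2 at 5 µM in the primary screen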;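 further: 0 = wells with 2.5 mM tranylcypromine and 1 = vehicle-only wells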
# CYP2C9 inh – human CYP2C9 inhibition; AID 777; P11712; 96,000 compounds, 20% hits; CYP2C9 Supersomes, luciferin-H conversion, luminescence; inhibition, % at 5 µM;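 active means blocking of liver enzyme CYP2C9 beyond about 50% at 5 µM, limit read from the data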
# Mac1 fbg inh – inhibitors of human CD11b/CD18 binding to fibrinogen; P05107+P11215; 93,000 compounds, 0.54% hits; K562 CD11b/CD18 adhesion to fibrinogen, ATPlite luminescence; Mn2+ added to activate the integrin; inhibition, % at 10 µM; AID 1497;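 active means primary inhibition of 50% or more at 10 µM, then 40% or more on retest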
# CD11b adhes enh – CD11b/CD18-fibrinogen binding enhancement; 93,000 compounds, 0.07% hits; AID 1499; K562 CD11b/CD18 adhesion to fibrinogen, ATPlite luminescence; activation, % at 10 µM; P05107+P11215;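 active means 10 µM primary screen giving 50% or more activity, confirmed by 40% or more on retest at that dose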
# Numbers without * were called inactive; . = not tested or not shown.
SMILES,CYP2C9 act,CYP2C19 inhib,CYP2C19 activ,CYP2C9 inh,Mac1 fbg inh,CD11b adhes enh
Cc1ccc(-c2noc(CN3CCN(C(c4ccccc4)c4ccccc4)CC3)n2)cc1,0.8,0.6,1,22.2,1.6,1.6
Cc1c(C)n(C(=O)CN2CCC(C(N)=O)CC2)c2ccccc12,1.4,-16.2,1.2,-37.8,5.5,1.3
COc1ccc(N=C2C(=Nc3ccc(OC)cc3)N(c3ccc(OC)cc3)C(=S)N2c2ccccc2)cc1,0.2,4.1,1,77.9*,2.5,-2.4
CC(C)N(Cc1nc(-c2ccccc2)no1)C(=O)c1ccc(Br)o1,0.4,73.4*,0.3,64.5*,14.2,2.0
Cc1ccc(-c2nn(CC(=O)NC(C)c3ccccc3)c(=O)c3ccccc23)cc1 (stereo unspecified),0.6,21.9,0.8,38.3,.,.
COc1ccc(Cc2nn3c(-c4cc(OC)c(OC)c(OC)c4)nnc3s2)cc1,0.3,68.9*,0.3,74.9*,.,.
CC(C)n1nnnc1SCC(=O)Nc1ccccc1N1CCOCC1,0.6,55.7*,0.4,37.5,-5.5,1.2
CCOC(=O)C1=C(c2ccccc2)N=C2SCC(=O)N2C1c1ccc2c(c1)OCO2 (stereo unspecified),1,10.4,0.9,-3.7,-2.9,0.6
CC(C)(C)c1ccc(OCC(O)CSc2ncn[nH]2)cc1 (stereo unspecified),0.9,5.3,0.9,11.6,-23.4,-1.3
COc1cc(OC)cc(C(=O)Nc2cccc(N3CCCC3)c2)c1,0.9,-0.8,1,5.8,-8.2,0.6
CN(C(=O)COC(=O)COc1ccccc1F)C1CCS(=O)(=O)C1 (stereo unspecified),1.1,-0.9,1,-10.6,-1.7,7.1
O=C(OCC(=O)N1CCN(C(=O)c2ccco2)CC1)c1cc(-c2ccc(F)cc2)nc2ccccc12,0.6,12.2,0.9,40.1,6.5,1.8
O=C(C1CCN(S(=O)(=O)c2ccc(Br)s2)CC1)N1CCc2ccccc21,0.9,42.8,0.6,11.5,15.9,-2.9
Cc1ccc(C(c2sc3ncnn3c2O)N2CC(C)CC(C)C2)cc1 (stereo unspecified),0.7,76.1*,0.2,27.0,-1.5,2.5
O=C1CC(c2ccco2)CC(O)=C1C=Nc1cc(Cl)ccc1O (stereo unspecified),0.3,37.8,0.6,72.7*,-7.4,-1.5
Nc1cccc(-n2nncc2-c2ccccc2)c1,1,31.3,0.7,0.1,.,.
CCN(CC)S(=O)(=O)c1ccc(NC2c3ccccc3C(=O)N2Cc2ccco2)cc1 (stereo unspecified),0.1,41.1,0.6,92.2*,-8.3,-1.9
CC(=O)Nc1ccc(N2CCN(C(C)=O)CC2)cc1,1.1,-14.1,1.1,-8.5,7.0,-4.7
O=S(=O)(Nc1ccc(N2CCCCC2)cc1)c1cccc2cccnc12,1.1,8.0,0.9,-5.6,-19.2,-1.3
CC(=O)Nc1ccc(NC(=O)c2ccccc2CC[N+](=O)[O-])cc1,1,-10.0,1.1,-4.8,7.4,-3.8
CCOc1ccc(C(C)=O)cc1CSc1nnc(-c2cccs2)n1CC1CCCO1 (stereo unspecified),0.2,89.7*,0.1,81.5*,-12.3,-5.5
COc1ccc(CNc2oc(-c3ccccc3)nc2C#N)cc1,0.2,27.1,0.7,83.6*,-1.6,-0.9
CCCn1cc(S(=O)(=O)CC(=O)Nc2ccc(OCC)cc2)c2ccccc21,0.7,24.4,0.8,30.3,-3.6,-0.9
CCC(Sc1nncn1C)C(=O)Nc1ccccc1OC (stereo unspecified),1.2,-18.6,1.2,-24.3,5.0,-1.8
O=C(C1CC1)N1CCN=C1SCc1cccc(C(F)(F)F)c1,0.3,95.2*,0,70.1*,1.0,-3.2
SMILES,CYP2C9 act,CYP2C19 inhib,CYP2C19 activ,CYP2C9 inh,Mac1 fbg inh,CD11b adhes enh
COc1ccc(C(=O)O/N=C/c2c(C(F)(F)F)nn(C)c2SCc2ccccc2Cl)cc1,0.7,17.0,0.8,29.5,15.0,-3.5
O=C1CCSc2ccc(Cl)cc2N1Cc1ccccc1,0.8,66.4*,0.3,22.6,32.4,-2.0
CC1(C)CC(=O)CC(C)(C)N1OC(=O)c1ccccn1,0.9,30.5,0.7,11.2,-22.2,1.2
CCCCCSc1nnc2c(n1)OC(c1cccn1C)N(C(C)=O)c1ccccc1-2 (stereo unspecified),0.2,45.1,0.5,82.6*,.,.
CC1(C)CC(=O)C2=C(C1)N(Cc1ccco1)C(=O)NC2(C(F)(F)F)C(F)(F)F,0.9,4.4,1,7.2,-13.0,-5.7
CCc1ccc(/C=N/NC(=O)c2cc(-c3ccccc3OC)nc3ccccc23)s1,0.1,66.3*,0.3,94.2*,-2.3,-4.7
COc1cc2c(C(=O)N3CCN(c4cccc(Cl)c4)CC3)cn(C)c(=O)c2cc1OC,0.6,20.6,0.8,42.2,-11.4,1.7
CCN(CC)CCNc1nc(-c2ccccc2)c2c(c1C#N)CC(C)(C)OC2,0.7,10.7,0.9,28.6,-13.0,-4.3
COc1ccc(NC(=O)CN2c3cccc4cccc(c34)S2(=O)=O)c(OC)c1,0.6,91.2*,0.1,36.6,-11.0,19.3
COc1cc([N+](=O)[O-])ccc1NC(=O)CCCOc1cccc(C)c1,0.8,37.9,0.6,19.2,1.3,2.8
N#Cc1cccc(Cn2nnc(-c3ccccc3)n2)c1,0.6,69.4*,0.3,36.6,-1.2,6.0
Cc1ccc(C)c(N2CCN(C(=O)C3CCCN(S(=O)(=O)c4c(C)noc4C)C3)CC2)c1 (stereo unspecified),0.1,73.7*,0.3,92.6*,-12.9,2.6
C=CCNC(=S)NCCCCC1NC(=S)N(CC=C)C1=O (stereo unspecified),.,.,.,.,12.0,1.2
COC(=O)c1cc(Cc2ccc(N)c(C(=O)OC)c2)ccc1N,0.7,32.4,0.7,28.5,14.0,-3.2
O=C(c1ccco1)N1CCN(C(c2ccccc2Cl)c2nnnn2CC2CCCO2)CC1 (stereo unspecified),1.1,-11.0,1.1,-8.9,-4.8,-4.9
CC(C)CN1C(=O)C(=O)N(CC(=O)NCc2ccc3c(c2)OCO3)C1=O,0.8,48.9,0.5,16.7,3.7,-4.8
CCc1nnc(NC(=O)CSc2nc3c(c(=O)n2C)SC(C)C3)s1 (stereo unspecified),0.7,15.1,0.8,25.6,4.0,1.2
Cn1c(C(=O)N2CCN(C(=O)c3ccco3)CC2)cc2c(=O)n3ccccc3nc21,0.9,39.9,0.6,6.4,-29.0,0.8
CC1=C(C(=O)Nc2ccc(Cl)cc2)C(c2ccncc2)C(C#N)=C(SCC(N)=O)N1 (stereo unspecified),0.4,36.7,0.6,64.8*,6.2,-2.2
COCc1nnc(NC(=O)c2sc3ccccc3c2Cl)s1,0.6,4.5,1,43.4,-8.8,-1.5
O=c1c(CN2CCN(Cc3ccccc3)CC2)coc2ccc(Cl)cc12,2.8*,44.3,0.6,-182.1,-5.0,0.1
Cc1nn2c(c1-c1ccc(Cl)cc1)N=C(c1ccco1)CC2c1ccccc1 (stereo unspecified),0.3,24.9,0.8,72.6*,.,.
